# Measured values: PubChem BioAssay (NCATS)
# Records with an inconclusive call do not appear. Where a call stands in place of a potency, no number is given. Activity calls are given as the source filed them. Calls follow the shape of the dose curve; as a rule, active = well fitted activation curve with a large enough effect; inconclusive = small, poorly fitted or top-dose-only effect; inactive = flat fitted curve, though single readings scatter.
# Assay: Primary redox qHTS assay for identification of artifact compounds. (AID 1845223)
# Conditions: Amplex Red/HRP redox cycling with DTT, fluorescence; series mostly up to 53.8 µM
# Source text: PI: Alexander Tropsha Ph.D.
# UNC Eshelman School of Pharmacy
# University of North Carolina, Chapel Hill, North Carolina
# Hits from high-throughput screening (HTS) of chemical libraries are often false positives due to their interference with the assay detection technology. In response to this problem, we generated the largest publicly available library of chemical liabilities and developed a free webtool to predict HTS artifacts, both of which are described herein. More specifically, we generated, curated, and integrated HTS datasets for thiol reactivity, redox activity, and luciferase (firefly and nano) activity. Using these curated datasets, we developed and validated several Quantitative Structure-Interference Relationship (QSIR) models to predict nuisance behavior. […] These models were employed for virtual profiling of the National Center for Advancing Translational Science's (NCATS) in-house library, and 256 compounds for each assay were selected for the experimental validation of nuisance behavior. The BA for these external predictions ranged from 58 to 78% for compounds within the applicability domains of the models. […] The models developed in this study, along with aggregation models previously developed by our group (SCAM Detective) were implemented in "Liability Predictor," an online tool which may be used as part of chemical library design or for triaging HTS hits. Both the models and the curated datasets are publicly available at https://liability.mml.unc.edu/.
# SEQUENCE No. (e.g., 1, 2, 3, etc.); […] (e.g., Cells, Incubation, Reagent, etc.); VALUE; DESCRIPTION.
# 1; Reagent; 3 uL; Amplex Red and HRP mixture.
# 2; Compounds and control; 16 nL; Kalypsis pin tool (Wako USA) equipped with a 1536-well pin head. […]
# 6; Detection; Fluorescence, ViewLux microplate reader, 525 nm excitation, 598 nm emission.
# NOTES (numbers refer to Sequence numbers above)
# 1. 3 uL of a mixture containing Amplex Red (25 uM final concentration) and horseradish peroxidase (HRP; 250 mU/mL final concentration) in assay buffer (HBSS) was dispensed into all wells of a 1536-well assay plate (solid-bottom black plate; Greiner Bio One, Monroe, NC).
# 2. A Wako Pin-tool (Wako Automation, Richmond, VA) was used to transfer 16 nL of compounds (consisting of 7-plates in qHTS format, final concentration range 18.3 nM to 114 uM) or control DA3003 (final concentration range 1.22 nM to 40 uM).
# 3. 15 min. incubation at room temperature protected from light.
# 4. 1 uL of DTT (prepared fresh; final concentration 250 uM) was dispensed for a final assay volume of 4 uL.
# 5. Plates were centrifuged (121xg, 15 seconds) and incubated for 30 minutes at room temperature protected from light.
# 6. Samples were read for fluorescence (Ex/Em = 525(20)/598(25) nm) on a ViewLux CCD imager (PerkinElmer). Data were normalized to DMSO (0% activity) and DA3003 (10 uM final concentration; 100% activity) and the resulting percent inhibition data were fitted to a 4-parameter Hill equation using NCATS in-house software.
SMILES,Potency,redox activity (% of DA3003)
C=C(C)C1=C[C@@]2(C)C(=CC1=O)CC[C@@H](O)[C@@H]2C,inactive,–
CC1OC(OC2C(O)COC(O[C@@H]3[C@@H](O)[C@@H](O)[C@H](OC4C(OC(=O)[C@]56CCC(C)(C)CC5C5=CCC7[C@@]8(C)C[C@H](O)[C@H](OC9OC(CO)C(O)C(O)C9O)[C@@](C)(CO)C8[C@H](O)C[C@@]7(C)[C@]5(C)CC6)OCC(O)C4O)O[C@H]3C)C2O)C(O)C(O)C1O (stereo not given in full),–,3.65% [at 11.5 µM] (inactive)
C=CC(C)(O)CC[C@@H]1[C@@]2(C)CCCC(C)(C)C2CC[C@@]1(C)O (stereo not given in full),inactive,–
C/C(=C/CO)CCC1C(C)CCC2C(C)(C)CCCC12C (stereo not given),inactive,–
Cc1[nH]c2ccccc2c1CCNCc1ccc(/C=C/C(=O)NO)cc1,inactive,–
Cc1nc(Nc2ccc(F)cc2)nc(N2CCc3ccccc3C2C)c1C (stereo not given),inactive,–
CCOc1ccc(-n2c([C@@H](C)N(Cc3cccnc3)C(=O)Cc3ccc(OC(F)(F)F)cc3)nc3ncccc3c2=O)cc1,inactive,–
Fc1ccc(N2CCCCC2)c(NC(=S)c2ccncc2)c1,inactive,–
CNc1ccc([N+](=O)[O-])c(Nc2ccc3[nH]ncc3c2)n1,inactive,–
C=C1C(=O)O[C@@H]2C[C@@]3(C)C[C@@H](O)C[C@H](C)C3=C[C@H]12,inactive,–
Nc1ncnc2c1nc(Cl)n2C1OC2COP(=O)(O)OC2C1O (stereo not given),inactive,–
C[C@H](Nc1cc2c(-c3ccc4c(c3)OCO4)noc2cn1)c1ccccc1,inactive,–
CC(C)c1ccc(NC(=O)Cn2cnc3c2c(=O)n(C)c(=O)n3C)cc1,inactive,–
O=c1ccc2ccc(OCCCCN3CCN(c4cccc5sccc45)CC3)cc2[nH]1,inactive,–
CCC(CC)Nc1nc(C)c(-c2ccc(OC(F)(F)F)cc2OC)nc1OC,inactive,–
C=C(COC(=O)C(O)C(O)CN)C12OC1C1(C)C(=CC2=O)C(O)C(O)CC1C (stereo not given),inactive,–
CCn1c(N)c(C(=O)NC)c(=O)c2ccc(C#CC(C)(O)COC)nc21 (stereo not given),inactive,–
C=C(C(=O)OC)[C@@H]1CC=C2C=CC(=O)[C@H](C)[C@@]2(C)C1,inactive,–
CC(C)(O)C1Cc2c(ccc(C(=O)CCc3ccccc3)c2O)O1 (stereo not given),inactive,–
C1=C/COCc2cc(ccc2OCCN2CCCC2)Nc2nccc(n2)-c2cccc(c2)COC/1,inactive,–

SMILES,Potency,redox activity (% of DA3003)
CNC(=O)COC(=O)N1CCC(CCc2ccc(Cl)cc2)CC1,inactive,–
CC(C)C[C@H](CO)Nc1nc(S[C@@H](C)c2ccccc2)nc2nc(N)sc12,inactive,–
C=C1C(=O)OC2CC3(C)C(O)C(=O)C=C(C)C3CC12 (stereo not given),inactive,–
CCOC(=O)N1c2ccc(C(F)(F)F)cc2C(N(Cc2cc(C(F)(F)F)cc(C(F)(F)F)c2)C(=O)OC)CC1CC (stereo not given),inactive,–
C/C=C/CCC1Cc2cc(O)c(CCCC)c(O)c2C(=O)O1 (stereo not given),inactive,–
N#Cc1ccc2ncnc(NCCc3ccccc3)c2c1,inactive,–
CN1CCN(c2ccc(Nc3cc(-c4cccc(-n5ccc6cc(C7CC7)cc(F)c6c5=O)c4CO)cn(C)c3=O)nc2)CC1,inactive,–
Nc1nc(NC2CC2)cc(-c2cccc(Cl)c2Cl)n1,inactive,–
CC(=O)O[C@@H]1CC2C(/C=C(\C)C(=O)[C@@]3(O)C[C@@H](C)[C@H](OC(=O)c4ccccc4)C3/C=C/1C)C2(C)C (stereo not given in full),inactive,–
Cc1c(F)ccc(C(=O)Nc2cc([N+](=O)[O-])ccc2N2CCN(C)CC2)c1Cl,inactive,–
COC(=O)/C=C/C=C/C(=O)OC1C=C2COC(=O)C2(O)C2(C)CCCC(C)(C)C12 (stereo not given),inactive,–
C=C(C)C(=O)O[C@H]1[C@H]2C(=C)C(=O)O[C@@H]2C[C@@H](C)[C@@H]2O[C@@H]2C(=O)[C@](C)(O)[C@@H]1OC(=O)C(=C)C,inactive,–
C=C1C(=O)OC2C1CCC1(C)C(O)CCC(=C)C21 (stereo not given),inactive,–
CN(C)C(=O)Nc1cccc(-c2ccc(N(C)C)cc2)c1,inactive,–
CC(C)(C)[C@H](NC(=O)c1ccc(N)c(Cl)c1)C(=O)N1CCC[C@H]1C(=O)N[C@H](C#N)CC(=O)O,inactive,–
CC[C@@H](Nc1c(Nc2cccc(C(=O)N(C)C)c2O)c(=O)c1=O)c1cc(C(C)C)co1,inactive,–
Nc1nc(O)c(C2=C3C(=Nc4ccccc43)C(=O)NCC2)[nH]1,inactive,–
Cn1ncnc1[C@@H]1c2n[nH]c(=O)c3cc(F)cc(c23)N[C@H]1c1ccc(F)cc1,inactive,–
O=C(O)CCc1nccc2c1[nH]c1ccccc12,inactive,–
O=C(NCCCc1ccccc1)C1CCC(CNS(=O)(=O)c2cccc3nsnc23)CC1 (stereo not given),inactive,–
